IDE exosite FP: displaces the probe from the exo-site of human IDE; z-score at 20 µM; purified IDE, FL-6b probe fluorescence polarization; stronger effect = lower value; actives 6.3% (n = 17,000); P14735;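 active means z-score of -3 or lower, meaning strong loss of probe binding signal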;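 further: His-tagged human IDE residues 42-1019 made in E. coli with 30 nM FL-6b probe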
Target sequence (P14735 42-1019 limits assumed): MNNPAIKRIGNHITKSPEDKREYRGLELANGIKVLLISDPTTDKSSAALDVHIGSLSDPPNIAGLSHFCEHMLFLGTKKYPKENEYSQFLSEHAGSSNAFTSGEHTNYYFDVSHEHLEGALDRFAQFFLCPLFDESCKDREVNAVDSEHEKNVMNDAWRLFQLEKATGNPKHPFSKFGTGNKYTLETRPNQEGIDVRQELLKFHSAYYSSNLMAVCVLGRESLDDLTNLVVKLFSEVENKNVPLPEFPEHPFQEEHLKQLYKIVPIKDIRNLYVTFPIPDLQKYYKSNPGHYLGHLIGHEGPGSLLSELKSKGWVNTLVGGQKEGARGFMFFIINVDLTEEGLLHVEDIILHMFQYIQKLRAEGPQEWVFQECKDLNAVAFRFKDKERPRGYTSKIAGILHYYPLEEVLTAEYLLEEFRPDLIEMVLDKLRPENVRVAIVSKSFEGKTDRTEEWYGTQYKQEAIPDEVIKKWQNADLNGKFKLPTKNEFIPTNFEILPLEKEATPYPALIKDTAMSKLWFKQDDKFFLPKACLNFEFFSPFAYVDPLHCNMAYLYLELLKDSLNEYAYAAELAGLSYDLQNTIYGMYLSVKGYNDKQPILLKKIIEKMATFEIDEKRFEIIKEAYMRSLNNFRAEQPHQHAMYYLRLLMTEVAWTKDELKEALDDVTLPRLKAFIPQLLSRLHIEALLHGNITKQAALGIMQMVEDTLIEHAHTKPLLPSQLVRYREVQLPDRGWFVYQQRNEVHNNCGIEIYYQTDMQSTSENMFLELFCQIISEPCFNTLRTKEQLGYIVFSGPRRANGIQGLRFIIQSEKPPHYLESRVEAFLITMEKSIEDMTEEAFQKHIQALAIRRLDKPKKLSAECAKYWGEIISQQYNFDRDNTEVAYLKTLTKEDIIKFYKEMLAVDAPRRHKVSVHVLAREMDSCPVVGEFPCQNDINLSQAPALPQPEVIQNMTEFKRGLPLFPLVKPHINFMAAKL
* marks the source's active call; other numbers are inactive results. This excerpt belongs to a sample that is enriched for hits.

SMILES | IDE exosite FP
O=C(c1ccccn1)N1CC(=O)N2[C@@H](CO)[C@H](c3ccc(C#CCc4ccccc4)cc3)[C@@H]2C1 | -1.1
O=C(Nc1ccccc1F)N1CCCCN2[C@H](CO)[C@H](c3ccc(/C=C/c4ccccc4)cc3)[C@H]2C1 | -4.9*
CO[C@@H]1CN(C)C(=O)c2cc(NC(=O)c3ccc(F)cc3)ccc2OC[C@@H](C)N(C(=O)CC2CC2)C[C@@H]1C | 0.37
CCS(=O)(=O)N1CC(=O)N2[C@H](CO)[C@@H](c3ccc(C#Cc4ccc(F)cc4)cc3)[C@@H]2C1 | 1.8
Cc1ccccc1-c1ccc([C@@H]2[C@H](CO)N3CCCCN(CC4CCOCC4)C[C@@H]23)cc1 | -5.5*
O=C(Nc1cccc(F)c1)N1CCCCN2[C@H](CO)[C@H](c3ccc(C#Cc4cccnc4)cc3)[C@@H]2C1 | -1.6
CCC(=O)N1CCCCN2[C@@H](CO)[C@H](c3ccc(C#Cc4cccnc4)cc3)[C@@H]2C1 | -5.4*
N#Cc1cccc(-c2ccc(C3[C@@H]4CN(C(=O)c5ccccn5)C[C@H]3N4)cc2)c1 (stereo not given in full) | 0.89
N#C[C@H]1[C@H](c2ccccc2C2=CCCC2)[C@@H](CO)N1C(=O)C1CCOCC1 | -1.3
C[C@@H]1CN([C@@H](C)CO)C(=O)Cc2cc(NC(=O)Nc3ccc(F)cc3)ccc2O[C@H]1CN(C)S(C)(=O)=O | 1.5
COc1ccc(-c2ccc([C@@H]3[C@H]4CN(C(=O)C5CCCC5)CC(=O)N4[C@H]3CO)cc2)cc1 | -1.1
COc1ccc(-c2ccc([C@H]3[C@H](CO)N4C(=O)CN(C(=O)Cc5ccccn5)C[C@@H]34)cc2)cc1 | -1.3
O=C(C1CCC1)N1CC(=O)N2[C@H](CO)[C@H](c3ccc(C#Cc4cccc(F)c4)cc3)[C@H]2C1 | -10*
CN(C)C(=O)c1ccc(-c2ccccc2[C@H]2[C@@H](C#N)N(C(=O)C3CC3)[C@@H]2CO)cc1 | -2
CNC[C@H]1OCCCC[C@@H](C)Oc2ccc(NC(=O)Nc3ccc(OC)cc3)cc2C(=O)N([C@H](C)CO)C[C@@H]1C | -0.096
COc1ccccc1CNC(=O)C[C@@H]1C=C[C@@H](NC(=O)CC2CC2)[C@H](CO)O1 | 1.1
COCC(=O)Nc1ccc2c(c1)C(=O)N(C)[C@H]1CC[C@@H](CC(=O)NCCCN(C)C)O[C@@H]1CO2 | -0.53
CN(C)CC(=O)N[C@@H]1C=C[C@@H](CC(=O)NCc2ccc(Cl)cc2)O[C@@H]1CO | 0.72
CCC(=O)N1[C@H](CO)[C@H](c2ccccc2-c2ccccc2)[C@@H]1C#N | 0.78
C[C@@H]1CCCCO[C@H](CN(C)C(=O)C2CCCCC2)[C@H](C)CN([C@H](C)CO)C(=O)c2cc(NS(=O)(=O)c3ccccc3)ccc2O1 | 1.7
COc1ccccc1NC(=O)N1CC(=O)N2[C@H](CO)[C@@H](c3ccc(-c4cccc(C)c4)cc3)[C@H]2C1 | -0.51
CCC(=O)N1CCCCN2[C@H](CO)[C@H](c3ccc(/C=C/c4ccccc4)cc3)[C@H]2C1 | -3.1*
O=C(CN1CCOCC1)N1CCCCN2[C@H](CO)[C@H](c3ccc(C#Cc4ccccc4F)cc3)[C@@H]2C1 | -5*
CCC(=O)N1CCCCN2[C@H](C1)[C@H](c1ccc(C#CCOC)cc1)[C@@H]2CO | 1.5
COc1ccccc1NC(=O)N1CCCCN2[C@@H](CO)[C@H](c3ccc(C#CC4CCCC4)cc3)[C@@H]2C1 | 1.9
SMILES | IDE exosite FP
COCC(=O)N1[C@H](C#N)[C@H](c2ccccc2-c2cccc(C)c2)[C@@H]1CO | -0.14
COc1ccc(NC(=O)N2C[C@H](O)COC[C@H]3O[C@H](CC(=O)N4CCCCC4)CC[C@@H]32)cc1 | 1.3
COc1cccc(C#Cc2ccc([C@H]3[C@H]4CN(C(=O)C5CC5)CC(=O)N4[C@H]3CO)cc2)c1 | -7.3*
COc1cccc(-c2ccc([C@@H]3[C@@H](C#N)N(C(=O)Cc4ccncc4)[C@@H]3CO)cc2)c1 | -10*
O=C1CCC(=O)NCC/C=C/CCN1 | 0.29
Cc1noc(C)c1NC(=O)N1C[C@@H](O)COC[C@@H]2O[C@H](CC(=O)N[C@H]3CCN(Cc4ccccc4)C3)CC[C@H]21 | 0.14
O=C(Nc1ccc(F)cc1)N1CC(=O)N2[C@H](CO)[C@H](c3ccc(C4=CCCC4)cc3)[C@@H]2C1 | 0.43
O=C(c1cccnc1)N1CC(=O)N2[C@H](CO)[C@H](c3ccc(-c4cccnc4)cc3)[C@H]2C1 | -0.66
COc1ccc2c3c(n(C)c2c1)[C@@H](CO)N(C(=O)c1ccc(F)cc1)CC31CN(CC2CCOCC2)C1 | -1.1
N#C[C@H]1[C@@H](c2ccccc2-c2ccccc2F)[C@H](CO)N1C(=O)c1cccc(F)c1 | 1.1
O=C(C1CCOCC1)N1CC(=O)N2[C@@H](CO)[C@H](c3ccc(C4=CCCC4)cc3)[C@@H]2C1 | 1.1
COc1ccc(C#Cc2ccc([C@@H]3[C@H](CO)N4CCCCN(C(=O)Nc5ccccc5F)C[C@@H]34)cc2)cc1 | 3
COCC#Cc1ccc([C@@H]2[C@H]3CN(C(=O)COC)CCCCN3[C@H]2CO)cc1 | 0.85
COc1ccc(NC(=O)N2CCC3(CC2)CN(C(=O)c2cccnc2)[C@H](CO)c2[nH]c4cc(OC)ccc4c23)cc1 | -1.2

Bioassay records deposited in PubChem by Broad Institute.
